Common to all, as to test: NCI-60 one-dose screen, 48 h (100 = growth as untreated, 0 = no growth, -100 = all killed)
The subject of one assay is HCT-15 colon. The note with it: 10 µM unless noted.
In another assay the test system is HT29 colon. Conditions: 10 µM unless noted.
A further assay concerns SNB-75 CNS. The note with it: 10 µM unless noted.
The next assay concerns SNB-19 CNS. Conditions: 10 µM unless noted.
In a further assay the test system is U251 CNS. The note with it: 10 µM unless noted.
A further assay deals with PC-3 prostate. The note with it: 10 µM unless noted.
For the next assay, the system named is SK-MEL-5 melanoma. Conditions: 10 µM unless noted.
The subject of the next assay is UACC-62 melanoma. The note with it: 10 µM unless noted.
The next assay has as its system LOX IMVI melanoma. The note with it: 10 µM unless noted.
Another assay relates to SK-MEL-28 melanoma. Conditions: 10 µM unless noted.
The subject of another assay is SK-MEL-2 melanoma. The note with it: 10 µM unless noted.
Another assay deals with EKVX NSCLC. Conditions: 10 µM unless noted.
A further assay has as its system SN12C renal. The note with it: 10 µM unless noted.
Another assay has as its system UO-31 renal. The note with it: 10 µM unless noted.
The test system of another assay is TK-10 renal. Conditions: 10 µM unless noted.
In the next assay the test system is ACHN renal. Conditions: 10 µM unless noted.
For another assay, the system named is CAKI-1 renal. The note with it: 10 µM.
The test system of another assay is A498 renal. The note with it: 10 µM unless noted.
In the next assay the test system is CCRF-CEM leukemia. Conditions: 10 µM unless noted.
The next assay relates to MOLT-4 leukemia. Conditions: 10 µM unless noted.

SMILES strings stand for the structures. Compounds without any hit were thinned out: in the full panel of roughly 83,000, 20% have a hit.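 Interpretation: 100, growth as untreated; towards 0, rising growth inhibition; 0, no net growth; 0 to -100, cell death. Compounds scoring below 10 were considered active.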 A number with no mark means an inactive call. Calls of active or inactive are those of the source.

As to `Cc1ccc(/C=C/CC(=O)Nc2ccc(C(=O)Nc3ccc(F)cc3N)nc2)cn1`, the growth with HCT-15 colon is 52.3%; with HT29 colon, 15.9%; in the assay on SNB-75 CNS, 36.7%; in the assay on SNB-19 CNS, 60%; in the assay on U251 CNS, 44.9%; in the assay with PC-3 prostate, 42.9%. The growth with SK-MEL-5 melanoma was 20.9%; with UACC-62 melanoma it was 21.8%; in the assay with LOX IMVI melanoma it was 24.3%; in the assay on SK-MEL-28 melanoma, 25.3%; in the assay with SK-MEL-2 melanoma, 31.3%; with EKVX NSCLC, 49.8%. The growth is 57.6% in the assay with SN12C renal; 25.3% in the assay on UO-31 renal; 6.58% (active) in the assay with TK-10 renal; 31.6% with ACHN renal; 26.4% with CAKI-1 renal; -3.27% (active) in the assay on A498 renal. Besides, the results for the growth in the assay on CCRF-CEM leukemia and in the assay on MOLT-4 leukemia were 17.8% and 18.1%, respectively.
With `Cc1occc1-c1nc2s/c(=C\c3cn(-c4ccccc4)nc3-c3ccccc3)c(=O)n2n1`, the growth in the assay with HCT-15 colon is 99.2%; with HT29 colon it was 101%; in the assay with SNB-75 CNS, 84%; in the assay on SNB-19 CNS, 96.8%; in the assay on U251 CNS it was 97.1%; in the assay with PC-3 prostate, 90.6%. The growth with SK-MEL-5 melanoma is 92.4%; in the assay on UACC-62 melanoma, 92.1%; in the assay with LOX IMVI melanoma it was 103%; with SK-MEL-28 melanoma, 101%; in the assay with SK-MEL-2 melanoma, 99.9%; in the assay with EKVX NSCLC, 99.4%. The growth is 89.3% with SN12C renal; 90.5% in the assay with UO-31 renal; 106% in the assay on TK-10 renal; 108% with ACHN renal; 89.2% in the assay with CAKI-1 renal; 92.9% in the assay with A498 renal. Moreover, the growth in the assay with CCRF-CEM leukemia was 90.9%; in the assay on MOLT-4 leukemia, 107%.
In the case of `CNC(=O)c1cc(N2CCc3cc(NC(=O)Nc4ccc(Cl)c(Cl)c4)ccc32)ccn1`, the growth in the assay on HCT-15 colon is 63%; in the assay with HT29 colon, 82.1%; in the assay with SNB-75 CNS, 87.9%; in the assay with SNB-19 CNS, 81.4%; in the assay on U251 CNS it was 70%; in the assay with PC-3 prostate it was 65.2%. The growth is 74.5% in the assay on SK-MEL-5 melanoma; 78.9% in the assay on UACC-62 melanoma; 86.9% with LOX IMVI melanoma; 86.5% in the assay with SK-MEL-28 melanoma; 84.3% in the assay on SK-MEL-2 melanoma; 85.3% in the assay on EKVX NSCLC. The growth is 86.1% in the assay on SN12C renal; 89.1% in the assay with UO-31 renal; 99.3% in the assay with TK-10 renal; 80.1% in the assay with ACHN renal; 82.2% in the assay on CAKI-1 renal; 89.1% in the assay on A498 renal. Besides, the growth in the assay on CCRF-CEM leukemia was 86.5%; in the assay on MOLT-4 leukemia, 67.7%.
`CC1(C)CC[C@]2(C(=O)N3CCCNCC3)CC[C@]3(C)C(=CC[C@@H]4[C@@]5(C)CCC(=O)C(C)(C)[C@@H]5CC[C@]43C)[C@H]2C1`: the growth is 103% in the assay with HCT-15 colon; 102% in the assay on HT29 colon; 124% with SNB-75 CNS; 98% in the assay with SNB-19 CNS; 100% in the assay on U251 CNS; 88.2% in the assay on PC-3 prostate. The growth in the assay with SK-MEL-5 melanoma was 102%; with UACC-62 melanoma, 89.6%; with LOX IMVI melanoma it was 97.2%; in the assay with SK-MEL-28 melanoma, 104%; in the assay with SK-MEL-2 melanoma, 108%; in the assay with EKVX NSCLC it was 103%. Besides, the growth in the assay with SN12C renal is 98.7%; in the assay with UO-31 renal, 95.3%; in the assay with TK-10 renal, 97.1%; in the assay on ACHN renal it was 105%; in the assay with CAKI-1 renal, 89%; in the assay on A498 renal, 109%. The growth in the assay with CCRF-CEM leukemia was 90.6%; in the assay with MOLT-4 leukemia, 106%.
With `O=C(NCCCCCCNC(=O)c1c2c(nc3ccccc13)-c1cccnc1SC2)c1c2c(nc3ccccc13)-c1cccnc1SC2`, the growth in the assay with HCT-15 colon was 74.8%; in the assay on HT29 colon, 53.7%; in the assay on SNB-75 CNS, 62.9%; with SNB-19 CNS, 66.5%; in the assay with U251 CNS, 77.6%; in the assay with PC-3 prostate it was 81%. The growth in the assay on SK-MEL-5 melanoma was 84.3%; with UACC-62 melanoma it was 12.2%; in the assay on LOX IMVI melanoma, 78.6%; in the assay with SK-MEL-28 melanoma, 27.7%; in the assay on SK-MEL-2 melanoma, 5.25% (active); in the assay with EKVX NSCLC it was 49.1%. Besides, the growth is 73.8% in the assay with SN12C renal; 38.8% in the assay on UO-31 renal; 145% with TK-10 renal; 65.8% in the assay on ACHN renal; 61.5% with CAKI-1 renal; 76.5% with A498 renal. The growth in the assay on CCRF-CEM leukemia is 93.6%; in the assay on MOLT-4 leukemia, 88.1%.
For `COC(=O)c1c(C(=O)OC)c2n(CC(=O)Nc3cccc4cccnc34)c3ccccc3n2c1C(=O)c1ccc(C)cc1`, the growth with HCT-15 colon is 97.6%; in the assay on HT29 colon it was 102%; in the assay on SNB-75 CNS, 101%; in the assay on SNB-19 CNS it was 91.1%; in the assay with U251 CNS, 97.7%; in the assay with PC-3 prostate it was 82.5%. Besides, the growth in the assay with SK-MEL-5 melanoma was 96.4%; in the assay on UACC-62 melanoma, 84.6%; in the assay on LOX IMVI melanoma it was 98.9%; in the assay on SK-MEL-28 melanoma, 110%; with SK-MEL-2 melanoma it was 102%; with EKVX NSCLC it was 97.4%. Further, the growth was 92.5% with SN12C renal; 75.7% in the assay on UO-31 renal; 108% in the assay with TK-10 renal; 97.6% in the assay on ACHN renal; 104% with CAKI-1 renal; 105% with A498 renal. Also, the growth is 95.4% with CCRF-CEM leukemia and 93.3% in the assay with MOLT-4 leukemia.
For the molecule `O=C(/C=C/c1cccc(O)c1)c1ccc(O)cc1`, the growth with HCT-15 colon is 49.6%; with HT29 colon, 80.7%; with SNB-75 CNS it was 103%; in the assay with SNB-19 CNS, 74.9%; with U251 CNS, 43.3%; with PC-3 prostate it was 65.3%. The growth with SK-MEL-5 melanoma is 96.9%; with UACC-62 melanoma, 80%; in the assay on LOX IMVI melanoma, 32.2%; in the assay on SK-MEL-28 melanoma it was 101%; with SK-MEL-2 melanoma it was 107%; with EKVX NSCLC, 98.4%. The growth with SN12C renal is 65.6%; in the assay on UO-31 renal, 72.6%; in the assay on TK-10 renal it was 98.3%; in the assay on ACHN renal, 75.1%; with CAKI-1 renal, 65.3%; in the assay on A498 renal, 114%. Besides, the growth in the assay on CCRF-CEM leukemia was 37%; in the assay on MOLT-4 leukemia, 91.7%.

The record behind these values is PubChem BioAssay (NCI).
